Publication PMC13494018

B1: design_604_3e0b3014-b333-46f1-8adc-d7f0bf8048fa_941_dldesign_0_cycle1_af2pred (protein)
chain: SLLDEAVALLAAANPALAPEFEKLARELQGYLDLAKDYPEIAPVMLKRATRVGEELVAVAAEAGPEVAEVATAAVEEVLAAIK
B2: design_604_3e0b3014-b333-46f1-8adc-d7f0bf8048fa_844_dldesign_0_cycle1_af2pred (protein)
chain: EEEKLKEAEKHLEKMIEILKEAAKKGYAKEEVELVKGDEETRKKGVYNAMGNVITGEGKEGVETARKISRYAKKSEELRKA
B3: design_604_3e0b3014-b333-46f1-8adc-d7f0bf8048fa_1479_dldesign_0_cycle1_af2pred (protein)
chain: MEEEVKKAKEKIEKLEKAALKTIDILEESAKLGDDISGIKTAAKAAEKEFGKLAKEYPGAAAYAKEAEKKVVDYANKAIKAAKAAK
B4: design_604_3e0b3014-b333-46f1-8adc-d7f0bf8048fa_1004_dldesign_0_cycle1_af2pred (protein)
chain: AAAEAARKAEVAKKSKELAKQIAENASDEEKRKALLAEMRALAEAGTPEEAAIVVEEVHKGYEEAAEKLVEERR
B5: design_604_3e0b3014-b333-46f1-8adc-d7f0bf8048fa_1498_dldesign_0_cycle1_af2pred (protein)
chain: SEKEKEEEERKKLAEEERAAAKAALAAAKAAAQKGDVAAAIAAAQEARIHASAYAQYLKTEEAKKERDAIVAAAKAAVAAAKAA
B6: design_604_3e0b3014-b333-46f1-8adc-d7f0bf8048fa_962_dldesign_0_cycle1_af2pred (protein)
chain: HHKKEKAKKVAELLEKARELAEKEGPEAAKPLIVEARSLAFEVDSELGRKIAKAGLLILKDLEKGLKILKEVQEEFKKIA
B7: design_604_3e0b3014-b333-46f1-8adc-d7f0bf8048fa_1117_dldesign_0_cycle1_af2pred (protein)
chain: MEGIETSDLLSKAIKTGKEAYKELKEVGTEEEAEKFKEEMVKKLFEAADADIEESKKLLKELLKEAEEKLEEAKKRKA
B8: design_604_3e0b3014-b333-46f1-8adc-d7f0bf8048fa_1128_dldesign_0_cycle1_af2pred (protein)
chain: MAEKEAQLKKIEEEKKKVSEKFFEAFELASSKELASEISKKSKEANELFKKGREDPSIADKTMEEAKKIAEEALEKAKKEKEA
B9: design_604_3e0b3014-b333-46f1-8adc-d7f0bf8048fa_1413_dldesign_0_cycle1_af2pred (protein)
chain: EEEKEKRAEEKRKEIEELAKLAAENKEKGEKAVEKAKELVEKADEEEAPALAKALSRLVAAAYAVDEEVADKAFEAYALAWKKAQ
B10: design_604_3e0b3014-b333-46f1-8adc-d7f0bf8048fa_818_dldesign_0_cycle1_af2pred (protein)
chain: EEVEKKSEEVKKLLEEGAKTTTIDAQLAASEAVELAEELMKKDPEKGLKVAEVVLKEAEKLLKANPGVGELTIKRAEKVIKRAKE
B11: design_604_3e0b3014-b333-46f1-8adc-d7f0bf8048fa_1571_dldesign_0_cycle1_af2pred (protein)
chain: DPKQLLSDARDQITELFFEAGKEAVPYNRKVVAALKAGDLDAALAAVEEFQKEYPEVGAKAKAVMDKAIAAAKAA
B12: design_604_3e0b3014-b333-46f1-8adc-d7f0bf8048fa_1627_dldesign_0_cycle1_af2pred (protein)
chain: ENLEKAKAADEKAKKFEDKAKEYEAKGKAEGKKYLYKAAAYYYAAAHAYNVAAKYYEKEGKAEEAAAAKAKAKEAEAKGNELAAK
B13: design_604_3e0b3014-b333-46f1-8adc-d7f0bf8048fa_841_dldesign_0_cycle1_af2pred (protein)
chain: AELEKAIKEANALRDKALDNVGNPEEAQKYIDELKEKAKKAAELGGPEVAKEAEKMIKALEDTLEKAKKILE
B14: design_604_3e0b3014-b333-46f1-8adc-d7f0bf8048fa_1344_dldesign_0_cycle1_af2pred (protein)
chain: KEKQKELLLESAVEEAEKAAKLLKDPELGKRLLTAVKAAKEDVSKAPEAAAVAREVGAKEPEASLEASAAAASLLSAYRIAKS
B15: design_604_3e0b3014-b333-46f1-8adc-d7f0bf8048fa_1221_dldesign_0_cycle1_af2pred (protein)
chain: AEMEERKAKGLEQAERLAERAKEAGKLNPEKAAELLGKAEAMLAKVRAMDNEAQWAEAAKEAAKLRELIAEAETEARRKKEEE
B16: design_604_3e0b3014-b333-46f1-8adc-d7f0bf8048fa_1215_dldesign_0_cycle1_af2pred (protein)
chain: SRVEELGKRLANKGKKYSLDDAADFGAEMAIMAGLTEEEAEAAFKYAAEIDPSFAEAMKKGLALYKELTA
B17: design_604_3e0b3014-b333-46f1-8adc-d7f0bf8048fa_1067_dldesign_0_cycle1_af2pred (protein)
chain: SEIEKGEALLKEDPEWAKAASDALGKIAEDPEEGEKYAKEVIEKVLKEDPEKGPLMAKAIEERSEKLKKRVEEALERAK
B18: design_604_3e0b3014-b333-46f1-8adc-d7f0bf8048fa_1927_dldesign_0_cycle1_af2pred (protein)
chain: LVEEAKKIAEEKAEEMKKAMEKAEKEGKEAMKKAKEKFKKLRAELKKLYEEYKKKDPEAAKKLAEGAHKMYEYMNEAEHKL
B19: design_604_3e0b3014-b333-46f1-8adc-d7f0bf8048fa_1387_dldesign_0_cycle1_af2pred (protein)
chain: ELDALVRAAIGEAVVFVLGPAAAPAAERIAAATPEEAKALLEEIAATQTPYQAAELLHTARAFAAYAETKYS
B20: design_604_3e0b3014-b333-46f1-8adc-d7f0bf8048fa_936_dldesign_0_cycle1_af2pred (protein)
chain: MEEAKEKAKEQIKKLKEAAEKAVKVYKEIGKEEEAKKIKEEAKKAEKEAEKLLEKDPYEGAQLAQEALAEAKAELSRAEKELKK
B21: design_604_3e0b3014-b333-46f1-8adc-d7f0bf8048fa_1712_dldesign_0_cycle1_af2pred (protein)
chain: SEEGQKVLEKIEELRKEAEKFAKENKENGPKFARELAKKMRELAEKAKKEYGWNQEILNKASKVVHEARQLANEAEVEAKK
B22: design_604_3e0b3014-b333-46f1-8adc-d7f0bf8048fa_1534_dldesign_0_cycle1_af2pred (protein)
chain: KTEAIQKFADTLSEIIKLAAEAGKKSGKTAEYQALIEGALSGDFETAVKNAKEAAKLAKKDDPELGKKIEEAAKKLAEYAKKVLES
B23: design_604_3e0b3014-b333-46f1-8adc-d7f0bf8048fa_1191_dldesign_0_cycle1_af2pred (protein)
chain: EEKKKEIEELKKKVSKAQLELTDLAAKQDISKKDLEEKVQEAIRKAAKLGKIADEAVAKGEEYYPEAKKALEEALKVLEEAKKAVEEA
B24: design_604_3e0b3014-b333-46f1-8adc-d7f0bf8048fa_1248_dldesign_0_cycle1_af2pred (protein)
chain: NAYEEAKKAVDEMEKAMKALAKADPSLADEMKDKIATARKRLEAAKTDEEYKKVAEEAKKAKAAAQSILDALKKN
B25: design_604_3e0b3014-b333-46f1-8adc-d7f0bf8048fa_1397_dldesign_0_cycle1_af2pred (protein)
chain: SENELTEEAVSLAARVSKRANELGKKTGSEELLKLSEEAKELRDKIVDDPSTAEEALKKVKELEKRIEELTAA
B26: design_604_3e0b3014-b333-46f1-8adc-d7f0bf8048fa_1074_dldesign_0_cycle1_af2pred (protein)
chain: DPAEERVEKARKEMEKAVEKYAEKGKKENLNLAYAEAIREISRIAKELVKEIGEEVRERALKIKEEQLKKLEKLEKEA
B27: design_604_3e0b3014-b333-46f1-8adc-d7f0bf8048fa_1332_dldesign_0_cycle1_af2pred (protein)
chain: EEVKEYLAKLSAEAYELLAEAEVLYKKTGSEKAKEAKELAKEALKELKEAGKLLEEDPEKAKEKAKIGEEKLKKAKEILEEIYKE
B28: design_604_3e0b3014-b333-46f1-8adc-d7f0bf8048fa_1013_dldesign_0_cycle1_af2pred (protein)
chain: SLEEILKEVKAENERLTARIEAAYERGLAAIAAGDLKAASAAAGEIAEARAEAALINTRYGNVAKEVEDKARELLREVRAAGKA
B29: design_604_3e0b3014-b333-46f1-8adc-d7f0bf8048fa_1084_dldesign_0_cycle1_af2pred (protein)
chain: SPAAAAAAVQYAAFDAIAAATDAATVKAIADAAVAALAAAAAADPAHAEQYAKAAAAIKSFADAAIKALK
B30: design_604_3e0b3014-b333-46f1-8adc-d7f0bf8048fa_1186_dldesign_0_cycle1_af2pred (protein)
chain: SMSKELAEKIRKAIREIREAAERAIAEARRLVEEGRVEEGLAVLEEAEKEFRELAKKWEGYAASGVAENGAAALRAVREEIE
B31: design_604_3e0b3014-b333-46f1-8adc-d7f0bf8048fa_1261_dldesign_0_cycle1_af2pred (protein)
chain: EAEKAAKKAEEVGKKAVKEVKKAVEEGLPKEELSKVVHEEIQKITEASTEAARIAEEKAGKEAGEKVLKAGEEARKKLIAIAKE
B32: design_604_3e0b3014-b333-46f1-8adc-d7f0bf8048fa_1621_dldesign_0_cycle1_af2pred (protein)
chain: MEAEKRNEEYAKEVEELYKKVLDGDIEEDKEALKKAEKLLEEAEADPEMKEEVLKGLRAAVRMAKASIEAEEKR
B33: design_604_3e0b3014-b333-46f1-8adc-d7f0bf8048fa_1827_dldesign_0_cycle1_af2pred (protein)
chain: MTHEEINAASYALRALTRAARDVPEAAAEFEAQIDFLMSGSIEEGVEKVIALAEKYRDRLSPEALALFEKAKEYLEKAK
B34: design_604_3e0b3014-b333-46f1-8adc-d7f0bf8048fa_950_dldesign_0_cycle1_af2pred (protein)
chain: AEEALKKAEEYAAKGDEYAAKGEAYEKSGDKLEEAAKYYAKAASYYLLAANAYLAAGNEEKAKEAEAKAEEAAEKATEAYQKASA
B35: design_604_3e0b3014-b333-46f1-8adc-d7f0bf8048fa_1429_dldesign_0_cycle1_af2pred (protein)
chain: DKQVISNKAKAQAERAKQAAKNILKTGDASLAPKVKEIAKKAEKAAKEAEKAGDKESAKEAKKAAKEAKKAAKKVEE
B36: design_604_3e0b3014-b333-46f1-8adc-d7f0bf8048fa_1395_dldesign_0_cycle1_af2pred (protein)
chain: AEKEELIAKAKEIAAKSAEVAKEAKKLGKDAAEAETTAKEAQKTAEEAIKKAEAGEIDVETLKKLVSKAAGLYYEAKSYLEVVKKKKE
B37: design_604_3e0b3014-b333-46f1-8adc-d7f0bf8048fa_762_dldesign_0_cycle1_af2pred (protein)
chain: SKKVYELYAEAKLEQIKRAKELAPKGDPKLAAERAEKLAKEAKEAAKKAGEEGEKIAKEAEKEAEALKKEV
B38: design_604_3e0b3014-b333-46f1-8adc-d7f0bf8048fa_1604_dldesign_0_cycle1_af2pred (protein)
chain: MKDAEKLDEINKLSAEAGKLLKEAAKKDPSRKAELEAAAKEAAKKFDEAYDLFEKDPDAGLALAKEAYKEVKKLVEA

molecular target: VTCN1, Q7Z7D3
Sequence (Q7Z7D3 whole entry): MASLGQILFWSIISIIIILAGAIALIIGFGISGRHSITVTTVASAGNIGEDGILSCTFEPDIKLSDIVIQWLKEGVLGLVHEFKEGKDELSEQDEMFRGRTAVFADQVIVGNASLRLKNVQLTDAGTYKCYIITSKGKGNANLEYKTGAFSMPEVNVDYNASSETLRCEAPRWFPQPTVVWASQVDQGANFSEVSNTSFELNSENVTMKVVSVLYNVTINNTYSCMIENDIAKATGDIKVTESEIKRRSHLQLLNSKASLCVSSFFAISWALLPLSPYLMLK

Binding in a display sort, inactive:
B1 not found, B2 not found, B3 not found, B4 not found, B5 not found, B6 not found, B7 not found, B8 not found, B9 not found, B10 not found, B11 not found, B12 not found, B13 not found, B14 not found, B15 not found, B16 not found, B17 not found, B18 not found, B19 not found, B20 not found, B21 not found, B22 not found, B23 not found, B24 not found, B25 not found, B26 not found, B27 not found, B28 not found, B29 not found, B30 not found, B31 not found, B32 not found, B33 not found, B34 not found, B35 not found, B36 not found, B37 not found, B38 not found
